# Source: PubChem BioAssay AID686959 (The Scripps Research Institute Molecular Screening Center, 2013)
# Activity calls are given as the source filed them. Cut-off not given; nearly all actives show IC50 up to about 8.1 µM.
# Assay: binders of r(CAG) RNA repeats, dose response, biochemical, fluorescence (AID 686959)
# Conditions: r(CAG) RNA repeat binding
row,SMILES,IC50
1,CC1=C(C#N)c2nc(N)c(C#N)c(C)c2/C1=C\c1ccc(-c2ccccc2C(=O)O)o1,2.57 µM (active)
2,COc1ccc(Cn2c(O)c(/C=N/NC(=O)c3cccnc3)c3ccccc3c2=O)cc1,3.07 µM (active)
3,Cc1ccc2c(c1)c(N=Nc1cccc(C(=O)O)c1)c(O)n2C,5.07 µM (active)
4,CCCOc1ccc(N2C(=O)CC(S/C(N)=N/N=C(\C)c3cccs3)C2=O)cc1 (centres undefined),7.76 µM (active)
5,C/C(=N\N=C(/N)SC1CC(=O)N(c2cccc(Cl)c2)C1=O)c1cccs1 (centres undefined),5.19 µM (active)
6,Cc1noc(NS(=O)(=O)c2ccc(NC(=O)COc3ccc(Cl)cc3Cl)cc2)c1C,2.83 µM (active)
7,O=C(O)CCCCCn1c(O)c(C=C2N=c3ccccc3=N2)sc1=S,3.87 µM (active)
8,CCc1nnc(NS(=O)(=O)c2ccc(N/C=C/C(=O)c3ccc(C)cc3)cc2)s1,1.9 µM (active)
9,CC(C)c1ccc(C2c3[nH]c4ccccc4c3C[C@H]3C(=O)N(c4ccccc4C(=O)N4CCC[C@@H]4C(=O)O)C(=O)N23)cc1 (some centres undefined),2.84 µM (active)
10,O=c1[nH]n2c(=O)c3c([nH]c2c1N=Nc1cccc(Cl)c1)CCC3,2.33 µM (active)
11,COc1cc(/C=C2\C(=O)N(c3ccc(NC(C)=O)cc3)N=C2c2ccccc2)ccc1O,2.9 µM (active)
12,Oc1ccc(/C=N/Nc2ccnc3cc(Cl)ccc23)c(O)c1O,2.5 µM (active)
13,N#CC1=C(N)n2c(s/c(=C\c3ccco3)c2=O)=C(C#N)C1c1ccco1 (centres undefined),5.38 µM (active)
14,O=C(C1=C(O)C(=O)N(c2nc3ccc(Cl)cc3s2)C1c1ccco1)c1ccco1 (centres undefined),0.987 µM (active)
15,CC(=O)C1=C(O)C(=O)N(c2cc(C(C)(C)C)on2)C1c1ccc(Br)cc1 (centres undefined),2.49 µM (active)
16,CC1=NN(C(N)=S)C(=O)C1N=Nc1c(Br)cc(Br)cc1Br (centres undefined),5.73 µM (active)
17,Cc1cc(N2C(=O)C(O)=C(C(=O)c3cc4ccccc4o3)C2c2cccc(Cl)c2)no1 (centres undefined),1.19 µM (active)
18,CCCOc1cccc(C2C(C(=O)c3ccc(C)o3)=C(O)C(=O)N2c2nc(C)c(C(C)=O)s2)c1 (centres undefined),4.06 µM (active)
19,N/C(=N\N=C\c1cccs1)SC1CC(=O)N(c2ccc(Br)cc2)C1=O (centres undefined),8.27 µM (active)
20,COc1ccc2nc(N3C(=O)C(O)=C(C(=O)c4ccco4)C3c3ccc(OC)c(OC)c3)sc2c1 (centres undefined),2.04 µM (active)
21,COC(=O)c1sc(N2C(=O)C(O)=C(C(=O)c3ccc(C)o3)C2c2ccc([N+](=O)[O-])cc2)nc1C (centres undefined),0.636 µM (active)
22,C=CCOc1c(OC)cc(/C=N/Nc2cccc(C(=O)O)c2)c(Br)c1Br,2.28 µM (active)
23,Cc1ccc2nc(N3C(=O)C(O)=C(C(=O)c4ccco4)C3c3ccc(C)o3)sc2c1 (centres undefined),0.624 µM (active)
24,CCOC(=O)C1=C(C)NC(SCc2cc(=O)[nH][nH]2)=C(C#N)C1c1cccs1 (centres undefined),7.4 µM (active)
25,N#C/C(C(=O)Nc1ccc(Cl)cc1)=C(/S)Nc1ccccc1,6.14 µM (active)
26,CC(C)c1ccc(C2c3[nH]c4ccccc4c3C[C@H]3C(=O)N(c4ccccc4C(=O)N4CCC[C@H]4C(=O)O)C(=O)N23)cc1 (some centres undefined),3.35 µM (active)
27,N#CC(C#N)=C(Nc1ccc(F)cc1)SCc1cccc(Br)c1,7.57 µM (active)
28,N#CC1=C(S)N(c2ccccc2)C(c2ccc(-c3cc(Cl)ccc3Cl)o2)NC1=O (centres undefined),1.47 µM (active)
29,O=C(O)c1ccc(N2C(=O)CC(SC(=NCc3ccc4c(c3)OCO4)Nc3ccc(F)cc3)C2=O)cc1 (centres undefined),2.89 µM (active)
